Laboratory results as given in PubChem BioAssay (NCATS).
Records with an inconclusive call do not appear. Activity calls are given as the source filed them. Unless noted, the call rests on the fitted dose curve; in most records, active means well fitted curve in the direction sought with a large enough effect; inconclusive means small, poorly fitted or top-dose-only effect, or another doubt; inactive means no such curve, though single readings can be large; an effect the other way counts as inactive or inconclusive.

Columns and labels:
[1] = target: Lysosomal acid glucosylceramidase (Homo sapiens) (UniProt P04062); experiment: Glucocerebrosidase-p2 (AID 348; in the data active means potency below about 10 µM; further: potency means the concentration at half of the fitted maximal effect); settings: purified GBA, blue fluorogenic substrate, 40 min
Lysosomal acid glucosylceramidase (Homo sapiens), sequence (P04062 whole entry, looked up): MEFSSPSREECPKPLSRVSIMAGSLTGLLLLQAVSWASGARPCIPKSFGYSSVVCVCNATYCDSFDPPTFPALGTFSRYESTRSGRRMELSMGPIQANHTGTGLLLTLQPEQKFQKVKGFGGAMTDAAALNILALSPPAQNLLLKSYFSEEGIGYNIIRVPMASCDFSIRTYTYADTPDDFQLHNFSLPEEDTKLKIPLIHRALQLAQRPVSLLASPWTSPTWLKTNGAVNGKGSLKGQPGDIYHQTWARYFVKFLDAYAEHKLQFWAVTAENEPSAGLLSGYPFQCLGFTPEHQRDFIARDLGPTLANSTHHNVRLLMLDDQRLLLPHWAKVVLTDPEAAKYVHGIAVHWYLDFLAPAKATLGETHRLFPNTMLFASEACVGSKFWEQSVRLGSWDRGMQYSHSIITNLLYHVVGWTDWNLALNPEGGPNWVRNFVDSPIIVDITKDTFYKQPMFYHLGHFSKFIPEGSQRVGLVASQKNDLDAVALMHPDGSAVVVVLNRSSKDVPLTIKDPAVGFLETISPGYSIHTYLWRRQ
Summary of the method: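 Compounds titrated from 0.6 nM upwards against 0.2 nM enzyme in pH 5.9 citric acid/KH2PO4, taurocholate, tween-20; blue fluorogenic substrate 80 uM, 40 min room temperature, stopped and read Ex 365/Em 440 for AC50.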

[2] = AP1 Signaling Pathway (AID 357; active means well fitted curve in either direction with a large enough effect, not every such curve was filed as active;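 further: ME-180 reporter cells stimulated with EGF at its EC50 level; on the % scale 0 is the no-effect control and ±100 the full control effect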); settings: ME-180 AP-1-bla reporter, EGF-induced, beta-lactamase ratio, 5 h; at 7.69 µM (top of the series) unless noted
Summary of the method: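 Modulation of EGF-driven AP-1 transcription was assessed with a beta-lactamase reporter in ME-180 cells. Compound and EC50 EGF were co-incubated 5 hours at 37 °C before 2.5-hour CCF4 loading at room temperature and dual-emission reading.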

[3] = target: Cytochrome P450 1A2 (Homo sapiens) (UniProt P05177); experiment: p450-cyp1a2 (AID 410; calls by dose curve; further: potency means the concentration at half of the fitted maximal effect); settings: recombinant CYP1A2, luciferin-ME demethylation, luminescence; series mostly up to 57 µM
Cytochrome P450 1A2 (Homo sapiens), sequence (P05177 whole entry, looked up): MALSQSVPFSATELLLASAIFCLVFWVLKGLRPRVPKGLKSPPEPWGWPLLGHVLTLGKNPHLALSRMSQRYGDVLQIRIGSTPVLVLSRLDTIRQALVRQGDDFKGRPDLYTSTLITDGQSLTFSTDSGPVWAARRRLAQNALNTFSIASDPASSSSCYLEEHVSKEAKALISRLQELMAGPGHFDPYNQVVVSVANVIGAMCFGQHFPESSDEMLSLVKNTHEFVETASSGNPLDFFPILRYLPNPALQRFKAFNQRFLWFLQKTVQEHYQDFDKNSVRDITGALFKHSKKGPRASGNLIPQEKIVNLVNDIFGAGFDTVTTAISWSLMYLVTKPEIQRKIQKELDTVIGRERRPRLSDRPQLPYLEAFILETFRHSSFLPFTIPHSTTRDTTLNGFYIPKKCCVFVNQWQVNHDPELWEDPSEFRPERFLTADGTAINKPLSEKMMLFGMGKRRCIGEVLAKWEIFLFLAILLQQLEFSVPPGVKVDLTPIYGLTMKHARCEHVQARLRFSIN
Summary of the method: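 20nM CYP1A2 with 100uM Luciferin-ME (at Km) in 100mM KPO4; compound preincubated 10 min, NADPH regeneration added, 60 min at room temperature. Luciferin quantified by luminescence after detection reagent; normalized to 57 uM furafylline.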

[4] = Stat Signaling Pathway (AID 446; active means well fitted curve in either direction with a large enough effect, not every such curve was filed as active;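 further: ME-180 cervical cancer cells given 40 pM IL-6 alongside compound; SIE-controlled beta-lactamase reporter measured as 460/530 nm FRET emission ratio; on the % scale 0 is the no-effect control and ±100 the full control effect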); settings: ME-180 SIE beta-lactamase reporter, IL-6 stimulated, 5 h; at 7.69 µM (top of the series) unless noted
Summary of the method: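 ME-180 cells carrying a SIE-driven beta-lactamase reporter are stimulated with 40 pM IL-6 for 5 h at 37C in the presence of compound. The 460/530 nm FRET substrate ratio is read after 2.5 h at RT. Data are normalised to 300 pM IL-6 and to 125 nM JAK inhibitor controls.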

[5] = target: Glucocorticoid receptor (Homo sapiens) (UniProt P04150); experiment: GR-GFP Redistribution (AID 450;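 active means compounds whose dose series gives a full or clear partial fitted curve of increased nuclear translocation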; further: potency means the concentration at half of the fitted maximal effect); settings: U2OS GR-GFP nuclear translocation, laser cytometry, 2 h
Glucocorticoid receptor (Homo sapiens), sequence (P04150 whole entry, looked up, the tested form may be a part): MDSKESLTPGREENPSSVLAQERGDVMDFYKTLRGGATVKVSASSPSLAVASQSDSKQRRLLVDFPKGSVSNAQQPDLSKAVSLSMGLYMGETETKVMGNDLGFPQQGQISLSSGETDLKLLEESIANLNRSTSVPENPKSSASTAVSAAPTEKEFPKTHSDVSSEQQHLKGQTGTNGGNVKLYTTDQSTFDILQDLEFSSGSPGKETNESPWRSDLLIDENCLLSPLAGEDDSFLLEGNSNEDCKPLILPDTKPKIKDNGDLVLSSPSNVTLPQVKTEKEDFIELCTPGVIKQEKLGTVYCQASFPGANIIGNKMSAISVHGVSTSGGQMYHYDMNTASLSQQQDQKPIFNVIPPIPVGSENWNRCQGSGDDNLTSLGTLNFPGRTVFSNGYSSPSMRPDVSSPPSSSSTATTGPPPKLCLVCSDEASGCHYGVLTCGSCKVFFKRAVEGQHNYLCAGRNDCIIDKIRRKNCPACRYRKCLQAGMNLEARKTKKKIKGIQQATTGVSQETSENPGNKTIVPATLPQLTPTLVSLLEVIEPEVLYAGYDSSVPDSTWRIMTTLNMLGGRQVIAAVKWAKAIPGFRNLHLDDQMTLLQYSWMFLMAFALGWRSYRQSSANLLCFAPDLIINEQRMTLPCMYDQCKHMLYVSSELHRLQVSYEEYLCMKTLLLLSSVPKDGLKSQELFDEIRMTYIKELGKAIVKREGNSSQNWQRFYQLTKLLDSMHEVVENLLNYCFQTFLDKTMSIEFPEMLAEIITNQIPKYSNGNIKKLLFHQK

[6] = target: Glucocorticoid receptor (Homo sapiens) (UniProt P04150); experiment: GR-EFC Redistribution (AID 451; calls by dose curve; further: potency means the concentration at half of the fitted maximal effect); settings: CHO-K1 GR-EFC translocation, beta-gal luminescence, 2 h
Summary of the method: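 CHO-K1 cells expressing nuclear EA and GR-ED fragments of b-gal; compounds titrated up to 46 uM final, 2 h at 37 C. GR nuclear translocation read as complemented b-gal luminescence after 1 h RT detection.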

[7] = target: Mitogen-activated protein kinase 10 (Mus musculus) (UniProt Q61831); experiment: JNK3 AlphaScreen Assay (AID 530; active means well fitted curve in either direction with a large enough effect, not every such curve was filed as active;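 further: kinase came from lysate of stimulated human HepG2 cells; signal reports phosphorylation of biotinylated GST-cJun 1-79 at Ser73 with 10 µM ATP; on the % scale 0 is the no-effect control and ±100 the full control effect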); settings: JNK3 lysate, c-Jun phosphorylation; series mostly up to 57.1 µM
Summary of the method: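 Pre-activated (IL-1β/TNFα) JNK3 in HepG2 lysates phosphorylates biotin-GST-cJun(1-79), 10 uM ATP; anti-phospho-cJun(Ser73) AlphaScreen read at room temperature, pH 7.6 Tris buffer. Compounds pre-incubated 15 min as titrations.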

[8] = target: 3',5'-cyclic-AMP phosphodiesterase 4B (Homo sapiens) (UniProt Q07343); experiment: qHTS Assay for Inhibitors of PDE-IV (AID 607; active means well fitted activation curve with a large enough effect in the main read-out, with a control signal flat, not every such curve was filed as active; further: % of control where 0% means no effect); settings: HEK293 ACTOne CNG channel cells, membrane potential fluorescence; series mostly up to 22.9 µM
3',5'-cyclic-AMP phosphodiesterase 4B (Homo sapiens), sequence (Q07343 whole entry, looked up): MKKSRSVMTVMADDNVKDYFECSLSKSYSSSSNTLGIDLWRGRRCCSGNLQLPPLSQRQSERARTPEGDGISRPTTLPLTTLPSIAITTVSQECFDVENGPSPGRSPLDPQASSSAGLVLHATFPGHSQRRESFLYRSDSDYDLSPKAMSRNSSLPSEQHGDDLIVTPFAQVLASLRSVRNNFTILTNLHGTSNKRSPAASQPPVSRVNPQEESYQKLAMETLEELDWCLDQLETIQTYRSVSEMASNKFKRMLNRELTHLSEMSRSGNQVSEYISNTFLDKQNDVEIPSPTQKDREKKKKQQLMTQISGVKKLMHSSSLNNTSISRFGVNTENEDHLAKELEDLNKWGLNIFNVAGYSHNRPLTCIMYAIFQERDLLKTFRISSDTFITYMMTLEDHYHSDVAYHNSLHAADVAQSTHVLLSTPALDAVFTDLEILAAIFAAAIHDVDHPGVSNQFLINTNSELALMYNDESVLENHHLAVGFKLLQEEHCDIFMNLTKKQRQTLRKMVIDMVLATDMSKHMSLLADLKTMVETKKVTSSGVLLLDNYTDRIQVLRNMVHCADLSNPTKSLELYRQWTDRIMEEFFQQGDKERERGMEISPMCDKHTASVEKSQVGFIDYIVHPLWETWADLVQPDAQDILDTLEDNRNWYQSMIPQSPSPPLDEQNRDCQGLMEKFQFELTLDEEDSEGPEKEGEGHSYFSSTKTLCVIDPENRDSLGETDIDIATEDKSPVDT
Summary of the method: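 HEK293 ACTOne cells with CNG channel (1000/well), endogenous PDE4; membrane potential dye, compounds up to 22.9 uM final. Fluorescence Ex 535/Em 590; RO 20-1724 (100 uM final) as reference.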

[9] = target: Cytochrome P450 3A4 (Homo sapiens) (UniProt P08684); experiment: qHTS Assay for Activators of Cytochrome P450 3A4 (AID 885); settings: recombinant CYP3A4, Luciferin-PPXE luminescence, 60 min; series mostly up to 57.1 µM; further: nearly all actives have a fitted effect of over 65% in size
Cytochrome P450 3A4 (Homo sapiens), sequence (P08684 whole entry, looked up): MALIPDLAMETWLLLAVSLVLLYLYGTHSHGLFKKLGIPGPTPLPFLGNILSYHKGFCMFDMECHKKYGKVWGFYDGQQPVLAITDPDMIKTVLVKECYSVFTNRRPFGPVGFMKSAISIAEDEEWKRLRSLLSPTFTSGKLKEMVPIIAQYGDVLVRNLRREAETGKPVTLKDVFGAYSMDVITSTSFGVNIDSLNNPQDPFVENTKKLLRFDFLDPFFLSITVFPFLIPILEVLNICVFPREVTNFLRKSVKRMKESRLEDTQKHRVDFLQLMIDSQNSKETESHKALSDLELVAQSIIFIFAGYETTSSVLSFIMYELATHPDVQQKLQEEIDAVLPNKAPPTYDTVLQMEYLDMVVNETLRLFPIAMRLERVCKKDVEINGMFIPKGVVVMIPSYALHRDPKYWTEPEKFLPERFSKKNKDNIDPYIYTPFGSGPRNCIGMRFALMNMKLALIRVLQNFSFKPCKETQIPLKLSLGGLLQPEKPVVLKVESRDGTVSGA
Summary of the method: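 Human CYP3A4 (20 nM) with Luciferin-PPXE at 25 uM (its KM) in 200 mM KPO4; 10 min compound preincubation, then NADPH regeneration and 60 min reaction at RT. Luciferin read by luminescence; normalized to 57 uM ketoconazole full inhibition.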

[10] = target: Cytochrome P450 2D6 (Homo sapiens) (UniProt P10635); experiment: qHTS Assay for Inhibitors and Substrates of Cytochrome P450 2D6 (AID 891); settings: recombinant CYP2D6, luciferin-ME EGE luminescence; series mostly up to 57.1 µM; further: potency means the concentration at half of the fitted maximal effect; nearly all actives have a fitted effect of over 60% in size
Cytochrome P450 2D6 (Homo sapiens), sequence (P10635 whole entry, looked up): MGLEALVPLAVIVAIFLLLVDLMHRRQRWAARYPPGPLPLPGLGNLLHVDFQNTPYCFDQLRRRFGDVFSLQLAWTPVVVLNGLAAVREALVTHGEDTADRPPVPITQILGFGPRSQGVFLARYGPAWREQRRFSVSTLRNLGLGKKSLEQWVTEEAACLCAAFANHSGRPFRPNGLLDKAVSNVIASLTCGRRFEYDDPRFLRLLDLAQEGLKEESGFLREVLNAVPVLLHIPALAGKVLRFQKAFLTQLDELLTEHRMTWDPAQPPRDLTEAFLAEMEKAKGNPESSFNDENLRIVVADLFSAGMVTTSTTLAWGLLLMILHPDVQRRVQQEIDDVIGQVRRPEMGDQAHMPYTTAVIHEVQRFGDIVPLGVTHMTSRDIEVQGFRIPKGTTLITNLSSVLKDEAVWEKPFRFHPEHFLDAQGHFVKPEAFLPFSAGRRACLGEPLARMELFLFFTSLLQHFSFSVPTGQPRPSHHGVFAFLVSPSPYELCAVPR
Summary of the method: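 Human CYP2D6 (5 nM) with 30 uM Luciferin-ME EGE (at Km) in 100 mM KPO4, compound preincubated 10 min, then NADPH regeneration system for 60 min at room temperature. Luciferin read by luminescence; normalized to 1.43 uM quinidine.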

[11] = qHTS Assay for Lipid Storage Modulators (AID 1519; calls by dose curve; on activity change, negative = inhibition: on the % scale 0 is the no-effect control and ±100 the full control effect); settings: Drosophila S3 cells, BODIPY lipid droplet/cell ratio, laser cytometry, cells loaded with oleic acid
Summary of the method: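 Cells seeded at 5,000 per well were treated with compounds over a concentration series and loaded with oleic acid (400 uM, as added). Lipid droplet fluorescence (488 nm excitation, 500-530 nm channel) was read by laser-scanning cytometry and normalized to 20 uM Triacsin C.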

[12] = target: Dual specificity protein kinase CLK4 (Homo sapiens) (UniProt Q9HAZ1); experiment: qHTS Assay for Inhibitors of CDC-like Kinase 4 (Kinase-Glo Assay) (AID 1770); settings: recombinant Clk4, Kinase-Glo ATP depletion luminescence; series mostly up to 66.7 µM; further: on the % scale 0 is the no-effect control and ±100 the full control effect; nearly all actives have a fitted effect of over 65% in size
Dual specificity protein kinase CLK4 (Homo sapiens), sequence (Q9HAZ1 whole entry, looked up): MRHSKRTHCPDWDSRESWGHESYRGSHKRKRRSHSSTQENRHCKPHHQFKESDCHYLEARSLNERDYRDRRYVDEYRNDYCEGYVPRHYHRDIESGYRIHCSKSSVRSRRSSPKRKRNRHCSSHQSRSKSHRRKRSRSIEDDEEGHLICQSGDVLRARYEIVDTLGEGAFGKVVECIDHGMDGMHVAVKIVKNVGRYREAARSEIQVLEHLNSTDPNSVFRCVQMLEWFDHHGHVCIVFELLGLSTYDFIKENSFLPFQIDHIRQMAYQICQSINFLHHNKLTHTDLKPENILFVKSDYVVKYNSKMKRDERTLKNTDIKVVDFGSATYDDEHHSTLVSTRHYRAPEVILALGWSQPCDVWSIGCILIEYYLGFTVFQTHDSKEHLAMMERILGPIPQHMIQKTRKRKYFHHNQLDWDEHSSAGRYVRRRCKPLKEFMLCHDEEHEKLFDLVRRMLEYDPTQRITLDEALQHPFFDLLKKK
Summary of the method: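 Recombinant human Clk4 (25 nM) phosphorylated RS repeat peptide (100 uM) with 1 uM ATP in Tris pH 7.5/MgCl2/EGTA/DTT/Triton buffer for 4.5 h at room temperature. Residual ATP was quantified by Kinase-Glo luciferase luminescence.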

[13] = target: Dual specificity protein kinase CLK4 (Homo sapiens) (UniProt Q9HAZ1); experiment: qHTS Assay for Inhibitors of CDC-like Kinase 4 (ADP-FP Assay) (AID 1795); settings: Transcreener ADP fluorescence polarization; series mostly up to 50 µM; further: on the % scale 0 is the no-effect control and ±100 the full control effect; nearly all actives have a fitted effect of over 60% in size
Summary of the method: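 Recombinant human Clk4 (6.25 nM) phosphorylated RS repeat peptide (100 uM) with 1 uM ATP in Tris pH 7.5/MgCl2/EGTA/DTT/Triton buffer for one hour. ADP was quantified by Transcreener competitive fluorescence polarization against an ADP calibration curve.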

[14] = target: Ubiquitin carboxyl-terminal hydrolase 1 (Homo sapiens) (UniProt O94782); experiment: Inhibitors of USP1/UAF1: Pilot qHTS (AID 504865); settings: purified USP1/UAF1, Ub-rhodamine cleavage fluorescence; series mostly up to 54.9 µM;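 further: rhodamine fluorescence freed from ubiquitin-rhodamine substrate followed over time; top concentration of the series differs between compounds; on the % scale 0 is the no-effect control and ±100 the full control effect; nearly all actives have a fitted effect of over 35% in size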
Ubiquitin carboxyl-terminal hydrolase 1 (Homo sapiens), sequence (O94782 whole entry, looked up): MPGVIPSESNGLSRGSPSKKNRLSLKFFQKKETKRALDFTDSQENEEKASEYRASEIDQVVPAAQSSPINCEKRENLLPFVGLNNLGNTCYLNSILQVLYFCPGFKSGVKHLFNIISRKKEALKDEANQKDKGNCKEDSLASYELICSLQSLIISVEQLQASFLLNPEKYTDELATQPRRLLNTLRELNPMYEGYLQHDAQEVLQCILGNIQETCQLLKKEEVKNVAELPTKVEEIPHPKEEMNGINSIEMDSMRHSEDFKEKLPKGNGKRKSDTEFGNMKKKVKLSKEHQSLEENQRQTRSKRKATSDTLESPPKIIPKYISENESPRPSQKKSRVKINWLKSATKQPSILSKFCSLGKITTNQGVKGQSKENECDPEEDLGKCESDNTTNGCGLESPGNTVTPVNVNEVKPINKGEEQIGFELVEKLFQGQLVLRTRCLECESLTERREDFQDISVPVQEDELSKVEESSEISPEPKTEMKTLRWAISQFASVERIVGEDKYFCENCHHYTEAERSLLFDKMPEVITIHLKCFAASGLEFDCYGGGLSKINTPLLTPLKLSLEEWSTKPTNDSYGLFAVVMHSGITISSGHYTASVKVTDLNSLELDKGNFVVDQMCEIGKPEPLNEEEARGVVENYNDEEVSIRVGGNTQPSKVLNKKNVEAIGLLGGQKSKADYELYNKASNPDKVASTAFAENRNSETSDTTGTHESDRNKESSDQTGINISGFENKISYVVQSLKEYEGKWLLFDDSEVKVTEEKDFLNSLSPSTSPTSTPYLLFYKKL
Summary of the method: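 USP1/UAF1 complex (1nM) preincubated with compound 15 min at room temperature, then Ub-Rho substrate (150nM final) added. Fluorescence read kinetically at 480/540 nm, 6 reads every 60 seconds. Buffer: 50mM HEPES pH 7.8, 0.5mM EDTA, 0.1 mg/ml BSA, 1mM TCEP, 0.01% Tween-20.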

CN(C)Cc1ccccc1-c1cc(N(C)Cc2ccco2)ncn1
inactive: Potency [1] > 11.4 µM | activity change, negative = inhibition [2] 4.53% | activity, negative = inhibition [4] -3.48% | Potency [5] > 46 µM | Potency [6] > 46 µM | outcome [7] | Potency [8] | Potency [9] | activity change, negative = inhibition ([11]; at 57.5 µM (top of the series)) 5.32% | Potency [12] | Potency [13] | Potency [14]
active: Potency [3] 15.8 µM | Potency [10] 7.94 µM
23.3%: max response ([11]; measured here: lipid channel max response)
19.9%: max response ([11]; measured here: cell count channel max response)
